Where “and” joins values, the source holds several entries; their conditions need not be identical. Identical values can stand only once. Results filed as inconclusive are left out. Some structures have more than one record in an assay (separate samples or runs), and their calls can disagree. Calls of active or inactive are those of the source. The call rests on the fitted dose curve; in most records, active means well fitted curve in the direction sought with a large enough effect; inconclusive means small, poorly fitted or top-dose-only effect, or another doubt; inactive means no such curve, though single readings can be large; an effect the other way counts as inactive or inconclusive.
Experiments:
[1] = molecular target: Cytochrome P450 3A4 (Homo sapiens) (UniProt P08684); assay: qHTS Assay for Inhibitors and Substrates of Cytochrome P450 3A4 (AID 884); further: potency means the concentration at half of the fitted maximal effect; nearly all actives have a fitted effect of over 50% in size
Cytochrome P450 3A4 (Homo sapiens), sequence (P08684 whole entry, looked up): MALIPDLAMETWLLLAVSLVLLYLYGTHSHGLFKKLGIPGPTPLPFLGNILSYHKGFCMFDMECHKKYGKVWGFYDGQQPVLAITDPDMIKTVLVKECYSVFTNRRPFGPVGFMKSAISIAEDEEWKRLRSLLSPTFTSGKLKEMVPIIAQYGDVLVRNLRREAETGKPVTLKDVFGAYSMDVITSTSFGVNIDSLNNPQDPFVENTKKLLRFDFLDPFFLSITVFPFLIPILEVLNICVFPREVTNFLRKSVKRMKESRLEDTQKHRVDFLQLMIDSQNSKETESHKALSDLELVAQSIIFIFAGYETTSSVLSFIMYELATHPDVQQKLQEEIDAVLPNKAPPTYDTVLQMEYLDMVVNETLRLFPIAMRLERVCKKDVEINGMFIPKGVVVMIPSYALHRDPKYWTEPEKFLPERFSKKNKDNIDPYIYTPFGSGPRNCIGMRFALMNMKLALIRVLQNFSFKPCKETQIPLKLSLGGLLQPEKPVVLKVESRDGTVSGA
In short: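 20 nM human CYP3A4 with 25 uM Luciferin-PPXE (at KM) in 200 mM KPO4, preincubated 10 min with compound; NADPH regeneration started a 60 min RT reaction. Luciferin detected by luminescence, normalized to 57 uM ketoconazole as full inhibition.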

[2] = molecular target: Cytochrome P450 3A4 (Homo sapiens) (UniProt P08684); assay: qHTS Assay for Activators of Cytochrome P450 3A4 (AID 885); further: nearly all actives have a fitted effect of over 65% in size
In short: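 Quantitative HTS format: compounds preincubated with 20nM human CYP3A4 and Luciferin-PPXE substrate at KM, reaction started by NADPH regeneration, stopped after 60 min, luciferase luminescence read 20 min later.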

[3] = molecular target: Cytochrome P450 2D6 (Homo sapiens) (UniProt P10635); assay: qHTS Assay for Inhibitors and Substrates of Cytochrome P450 2D6 (AID 891); further: nearly all actives have a fitted effect of over 60% in size; further: potency means the concentration at half of the fitted maximal effect
Cytochrome P450 2D6 (Homo sapiens), sequence (P10635 whole entry, looked up): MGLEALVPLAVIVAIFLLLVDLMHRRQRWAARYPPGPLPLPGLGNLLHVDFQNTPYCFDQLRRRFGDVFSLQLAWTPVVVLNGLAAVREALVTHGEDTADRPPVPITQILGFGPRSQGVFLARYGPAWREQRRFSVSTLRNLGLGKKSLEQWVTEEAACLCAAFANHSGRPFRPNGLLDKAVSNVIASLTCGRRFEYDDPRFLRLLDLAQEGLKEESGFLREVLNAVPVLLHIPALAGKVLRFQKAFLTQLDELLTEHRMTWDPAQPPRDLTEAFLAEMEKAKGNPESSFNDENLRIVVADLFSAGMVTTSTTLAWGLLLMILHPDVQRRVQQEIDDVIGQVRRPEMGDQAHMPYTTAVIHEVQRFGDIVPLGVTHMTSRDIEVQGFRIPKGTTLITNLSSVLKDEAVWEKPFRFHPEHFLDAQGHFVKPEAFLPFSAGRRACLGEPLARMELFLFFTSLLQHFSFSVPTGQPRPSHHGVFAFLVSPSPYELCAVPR
In short: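 Human CYP2D6 (5 nM) with 30 uM Luciferin-ME EGE (at Km) in 100 mM KPO4, compound preincubated 10 min, then NADPH regeneration system for 60 min at room temperature. Luciferin read by luminescence; normalized to 1.43 uM quinidine.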

[4] = molecular target: Cytochrome P450 2C19 (Homo sapiens) (UniProt P33261); assay: qHTS Assay for Inhibitors and Substrates of Cytochrome P450 2C19 (AID 899); further: nearly all actives have a fitted effect of over 60% in size; further: potency means the concentration at half of the fitted maximal effect
Cytochrome P450 2C19 (Homo sapiens), sequence (P33261 whole entry, looked up): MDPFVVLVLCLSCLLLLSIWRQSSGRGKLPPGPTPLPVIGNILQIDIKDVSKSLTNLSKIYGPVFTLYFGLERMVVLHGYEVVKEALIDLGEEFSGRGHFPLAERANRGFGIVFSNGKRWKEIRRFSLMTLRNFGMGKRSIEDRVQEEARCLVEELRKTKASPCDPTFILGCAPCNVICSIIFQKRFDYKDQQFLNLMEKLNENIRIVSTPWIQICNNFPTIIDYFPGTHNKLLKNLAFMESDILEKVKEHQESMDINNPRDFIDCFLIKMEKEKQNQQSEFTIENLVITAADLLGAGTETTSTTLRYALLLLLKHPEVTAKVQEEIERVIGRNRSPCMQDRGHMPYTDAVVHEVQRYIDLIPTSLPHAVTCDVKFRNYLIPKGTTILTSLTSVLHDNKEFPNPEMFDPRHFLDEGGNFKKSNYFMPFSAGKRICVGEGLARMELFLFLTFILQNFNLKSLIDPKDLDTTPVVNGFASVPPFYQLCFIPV
In short: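 5 nM human CYP2C19 with 10uM Luciferin-H EGE (at KM) in 50mM KPO4, compound preincubated 10 min at 37C, then NADPH regeneration for 60 min at 37C. Luciferin read by luminescence after detection reagent; normalized to 57uM ketoconazole as full inhibition.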

SMILES	Potency [1]	Potency [2]	activity change, positive = activation [2]	Potency [3]	Potency [4]
CCC1=C(OC(=O)N(CC)CC)N2C(=O)OC(=NCC(=O)OC)[C@]2(C)[C@H]2C1=CC[C@H]1C(=O)N(CC(=O)OC)C(=O)[C@H]12	10 µM (active)	inactive			
COc1ccc(O[C@H]2C=C[C@@H](c3ccccc3)O[C@@H]2CO/N=C(\C)CCN2CCCc3nc(C)c(C)cc32)cc1	3.16 µM (active)		-63.6% [at 11.4 µM] (inactive)	3.16 µM (active)	0.398 µM (active)
Cc1ccc(/C=C/C2=CC3(C)CC2(C)C(c2ccc(C)cc2)CC3=O)cc1 (configuration not stated)	3.98 µM (active)		-95.3% [at 11.4 µM] (inactive)	inactive	
CCOC(c1cc(OC)cc([N+](=O)[O-])c1OC)C(C)C(OC)[C@@H](C)/C=C/CC(=O)OC (some centres not stated)	3.98 µM (active)		-78.6% [at 11.4 µM] (inactive)	inactive	1 µM (active)
CC(C)CCN1CCc2nc(COc3ccccc3)c3c(c2C1)COC(C)C3 (configuration not stated)	3.16 µM (active)		-76.7% [at 11.4 µM] (inactive)	inactive	inactive
C/C(CCC(=O)OC[C@@H]1O[C@H](C#Cc2ccccc2)C=C[C@@H]1Oc1ccc(C)cc1)=N/O[C@@H](C)CN1CCCc2nc(C)c(C)cc21	3.98 µM (active)		-95.5% [at 11.4 µM] (inactive)	3.16 µM (active)	3.16 µM (active)
CCCNC(=O)OC[C@@H]1O[C@H](CCO/N=C(\C)CCC(=O)OC[C@@H]2O[C@H](c3ccccc3)C=C[C@@H]2Oc2ccc(OC)cc2)C=C[C@@H]1Oc1ccc(OC)cc1	5.01 µM (active)		-87% [at 11.4 µM] (inactive)		
COc1cccc([C@@H]2Oc3ccc(OC)cc3/C(=N/O[C@@H](C)CN3CCCc4nc(C)c(C)cc43)[C@@H]2O)c1	3.16 µM (active)		-92.2% [at 11.4 µM] (inactive)	3.98 µM (active)	
COC(=O)C/C=C\[C@@H](C)[C@@H](/C=N\OC[C@@H](O)COCc1ccco1)NS(=O)(=O)c1ccc(C)cc1	3.16 µM (active)		-107% [at 11.4 µM] (inactive)	inactive	
COc1ccc(O[C@H]2C=C[C@@H](c3ccccc3)O[C@H]2COC(=O)CC/C(C)=N\O[C@@H](C)CN2CCCc3nc(C)c(C)cc32)cc1	3.16 µM (active)		-97% [at 11.4 µM] (inactive)	3.16 µM (active)	3.16 µM (active)
CC(C)(C)c1ccc(OC2C(O)COC2/C=C/C#Cc2ccccc2)cc1 (configuration not stated)	3.16 µM (active) and 3.98 µM (active)		-77.1% [at 11.4 µM] (inactive) and -67.5% [at 11.4 µM] (inactive)	inactive	3.16 µM (active) and inactive
C=C(C)C(O)/C=C/c1ccc(C)cc1 (configuration not stated)	3.98 µM (active)		-72.8% [at 11.4 µM] (inactive)	inactive	5.01 µM (active)
COCC#Cc1ccc(C2C(C)CCC3C(=O)N4C(CCC(C)C4c4ccc(C#CCOC)cc4)C(=O)N32)cc1 (configuration not stated)	1.26 µM (active)		-65.6% [at 11.4 µM] (inactive)	inactive	inactive
C/C=C/OC(=O)NC(c1ccccc1)[C@]1(C(C)=O)CCOC1=O (some centres not stated)	0.0316 µM (active)		-81.2% [at 11.4 µM] (inactive)	inactive	0.158 µM (active)
CC(=O)OC[C@@H]1O[C@@H](O/N=C2/C[C@@H](O)[C@@H](O)[C@@H]3[C@@H]4C(=O)N(Cc5ccc6c(c5)OCO6)C(=O)[C@H]4CC[C@H]23)[C@H](OC(C)=O)[C@H](OC(C)=O)[C@@H]1OC(C)=O	5.01 µM (active)		-74.2% [at 11.4 µM] (inactive)	3.16 µM (active)	
COc1ccc(/C=C/C2=CC3(C)CC2(C)C(c2ccc(OC)cc2)CC3=O)cc1 (configuration not stated)	5.01 µM (active)		-60.7% [at 11.4 µM] (inactive)	inactive	inactive
C/C=C/OC(=O)NC(c1ccccc1)[C@@]1(C(=O)OCC)CCCC1=O (some centres not stated)	0.0158 µM (active)		-71.4% [at 11.4 µM] (inactive)	inactive	0.0251 µM (active)
CO[C@H]1COC(=O)C/C=C\[C@H](C)[C@@H](NS(=O)(=O)c2ccc(C)cc2)COC(=O)C/C=C\[C@@H]1C	3.16 µM (active)		-67.8% [at 11.4 µM] (inactive) and -95.2% [at 11.4 µM] (inactive)	inactive	
CCCCC#CC1C=CC(Oc2cc(OC)c(OC)c(OC)c2)C(COC(=O)OCC)O1 (configuration not stated)	2.51 µM (active)		-83.6% [at 11.4 µM] (inactive)	inactive	inactive
Nc1ccccc1C(=O)/C=C\c1ccc2c(c1)OCO2	3.16 µM (active)		-84.3% [at 11.4 µM] (inactive)	3.16 µM (active)	
C=CC[C@@H]1C=C[C@H](O/N=C(\C)CCN2CCCCc3nc(C)c(C)cc32)[C@H](CO)O1	3.98 µM (active)		-81.7% [at 11.4 µM] (inactive)	3.98 µM (active)	
CCCCC#CC1C=CC(Oc2ccc(C(=O)OC)cc2)C(COC(=O)OCC)O1 (configuration not stated)	3.98 µM (active)		-80.8% [at 11.4 µM] (inactive)	inactive	inactive

Source: PubChem BioAssay (NCATS)
